From PubChem BioAssay AID1986 (Sanford-Burnham Center for Chemical Genomics, 2009)
Screen size: about 290,000 compounds; about 890 (0.31%) were called active. No stated cut-off is given here; in the data, active means inhibition mostly above about 52% (no sharp cut-off); inactive means mostly below about 76%. The sample as a whole holds a higher share of actives than the screen did.

Experiment: inhibitors of HIV fusion peptide binding, primary screen, biochemical, uHTS, fluorescence dequenching (AID 1986)
Conditions: cell-free peptide binding, 30 min, stronger effect = higher value
[1] = measured here: repeat confirmation average inhibition, at 18.6 µM

SMILES | inhibition (at 20 µM) | inhibition [1] [%]
CC(C)(Oc1ccc(Cl)cc1)C(=O)Nc1ccncc1 | -1.9% (inactive) | –
CCOc1cccc(C2/C(=C(/O)c3ccc4c(c3)CC(C)O4)C(=O)C(=O)N2CCCn2ccnc2)c1 (stereo not drawn) | -2.5% (inactive) | –
O=C(O)CC(c1cccc(C(F)(F)F)c1)N1CCS(=O)(=O)CC1 (stereo not drawn) | 0.6% (inactive) | –
CC1(C)NC(=O)N(CC(O)CN(Cc2ccccc2)Cc2ccccc2)C1=O (stereo not drawn) | 0.1% (inactive) | –
COc1ccc(/C=C2\SC(=N)N(c3nccs3)C2=O)cc1OC | 13.9% (inactive) | –
Oc1c(C=Nc2cccnc2)sc2ccccc12 | 1.4% (inactive) | –
COc1ccccc1/C=C/C=C1N=C(/C=C/c2ccc(Cl)cc2)OC/1=O | 56.4% (inactive) | -0.4
N#Cc1cc(C(=O)c2cc(F)ccc2O)cn(-c2nccs2)c1=O | 151% (inactive) | –
O=C1/C(=C\c2ccco2)SC(=S)N1c1ccc(O)cc1 | 57.7% (inactive) | -2
Cc1c(NC(=O)c2cccs2)c(=O)n(-c2ccccc2)n1C | -1.2% (inactive) | –
CC(=O)N1CCC(=O)Nc2ccc([N+](=O)[O-])cc21 | -0.3% (inactive) | –
CCOC(=O)c1c(/N=C/C2=C(O)CCCC2=O)sc(C)c1C | 52.3% (active) | –
Cc1cc(CSc2ccccc2)ccc1NC(=O)c1ccc(Cl)c([N+](=O)[O-])c1 | 1.8% (inactive) | –
O=C(NCC1(c2ccccc2)CCCC1)c1cccc(Br)c1 | -2.2% (inactive) | –
C[C@H](NC(=O)C1CCN(S(=O)(=O)c2ccccc2)CC1)C(=O)NCc1cccc(Cl)c1 | -1.4% (inactive) | –
COc1ccc(CNC(=O)/C=C/c2ccc(S(=O)(=O)NCc3ccco3)cc2)cc1OC | 0.9% (inactive) | –
O=C(O)C1Nc2c(C(F)(F)F)ccc(Cl)c2C2C=CCC12 (stereo not drawn) | 37.7% (inactive) | –
Cc1ccc(/C(O)=C2/C(=O)C(=O)N(CC(=O)O)C2c2ccc([N+](=O)[O-])cc2)cc1 (stereo not drawn) | 3.5% (inactive) | –
O=[N+]([O-])c1nn(-c2ccc3c(c2)OCCO3)n(O)c1=NCc1ccccc1Cl | 1.5% (inactive) | –
C[n+]1cc(C(=O)N2CCCCC2)ccc1/C=C/c1c[nH]c2ccccc12 | 148% (inactive) | –
COc1cc(/C=C2/C(=O)NN(c3cccc(Cl)c3)C2=O)cc(Br)c1O | 102% (active) | 95.1
Cc1c(C(=O)Nc2cccnc2Cl)oc2ccccc12 | -1% (inactive) | –
COc1cccc(NC(=O)N(C2CCCCC2)C(C)c2cccs2)c1 (stereo not drawn) | -4.1% (inactive) | –
Cc1cccc2c(N=Nc3ccccc3)c(O)[nH]c12 | 52.7% (active) | 60.4
